Records with an inconclusive call do not appear. Calls of active or inactive are those of the source. Unless noted, calls come from the whole dose curve; as a rule, active = well fitted curve in either direction with a large enough effect (not every such curve was filed as active); inconclusive = small, poorly fitted or top-dose-only effect, or another doubt; inactive = flat fitted curve, though single readings scatter.
Experiments:
[1] = molecular target: Lysosomal acid glucosylceramidase (Homo sapiens) (UniProt P04062); assay: Glucocerebrosidase-p2 (AID 348; in the data active = potency below about 10 µM; note: potency is the fitted concentration of half-maximal effect); details: purified GBA, blue fluorogenic substrate, 40 min
Chain of Lysosomal acid glucosylceramidase (Homo sapiens) (P04062 whole entry, looked up): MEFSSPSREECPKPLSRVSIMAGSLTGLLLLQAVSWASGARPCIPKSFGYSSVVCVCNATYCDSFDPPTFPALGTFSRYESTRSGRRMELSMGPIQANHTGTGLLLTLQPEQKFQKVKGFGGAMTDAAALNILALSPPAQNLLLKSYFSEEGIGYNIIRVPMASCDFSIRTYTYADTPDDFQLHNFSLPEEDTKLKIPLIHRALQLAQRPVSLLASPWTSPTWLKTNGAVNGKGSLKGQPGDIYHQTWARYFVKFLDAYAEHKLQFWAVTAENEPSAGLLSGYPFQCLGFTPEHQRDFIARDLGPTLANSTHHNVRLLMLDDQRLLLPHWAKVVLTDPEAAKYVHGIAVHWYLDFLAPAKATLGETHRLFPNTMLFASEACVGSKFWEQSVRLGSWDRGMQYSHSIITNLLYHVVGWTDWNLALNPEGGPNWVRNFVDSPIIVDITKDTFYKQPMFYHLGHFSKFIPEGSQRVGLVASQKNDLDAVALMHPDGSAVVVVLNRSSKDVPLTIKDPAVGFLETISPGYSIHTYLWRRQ
Method in brief: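 Compounds titrated from 0.6 nM upwards against 0.2 nM enzyme in pH 5.9 citric acid/KH2PO4, taurocholate, tween-20; blue fluorogenic substrate 80 uM, 40 min room temperature, stopped and read Ex 365/Em 440 for AC50.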

[2] = AP1 Signaling Pathway (AID 357); details: ME-180 AP-1-bla reporter, EGF-induced, beta-lactamase ratio, 5 h; at 7.69 µM (top of the series) unless noted;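 note: ME-180 reporter cells stimulated with EGF at its EC50 level; % is set by controls: 0 for no effect and ±100 for the full control effect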
Method in brief: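 Modulation of EGF-driven AP-1 transcription was assessed with a beta-lactamase reporter in ME-180 cells. Compound and EC50 EGF were co-incubated 5 hours at 37 °C before 2.5-hour CCF4 loading at room temperature and dual-emission reading.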

[3] = Stat Signaling Pathway (AID 446); details: ME-180 SIE beta-lactamase reporter, IL-6 stimulated, 5 h; at 7.69 µM (top of the series) unless noted;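 note: ME-180 cervical cancer cells given 40 pM IL-6 alongside compound; SIE-controlled beta-lactamase reporter measured as 460/530 nm FRET emission ratio; % is set by controls: 0 for no effect and ±100 for the full control effect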
Method in brief: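 IL-6/STAT signaling read in ME-180 cells via an SIE beta-lactamase reporter. Stimulus was 40 pM IL-6 (its AC50) for 5 hrs, so both activation and inhibition register.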

[4] = molecular target: Glucocorticoid receptor (Homo sapiens) (UniProt P04150); assay: GR-EFC Redistribution (AID 451; calls by dose curve; note: potency is the fitted concentration of half-maximal effect); details: CHO-K1 GR-EFC translocation, beta-gal luminescence, 2 h
Chain of Glucocorticoid receptor (Homo sapiens) (P04150 whole entry, looked up, the tested form may be a part): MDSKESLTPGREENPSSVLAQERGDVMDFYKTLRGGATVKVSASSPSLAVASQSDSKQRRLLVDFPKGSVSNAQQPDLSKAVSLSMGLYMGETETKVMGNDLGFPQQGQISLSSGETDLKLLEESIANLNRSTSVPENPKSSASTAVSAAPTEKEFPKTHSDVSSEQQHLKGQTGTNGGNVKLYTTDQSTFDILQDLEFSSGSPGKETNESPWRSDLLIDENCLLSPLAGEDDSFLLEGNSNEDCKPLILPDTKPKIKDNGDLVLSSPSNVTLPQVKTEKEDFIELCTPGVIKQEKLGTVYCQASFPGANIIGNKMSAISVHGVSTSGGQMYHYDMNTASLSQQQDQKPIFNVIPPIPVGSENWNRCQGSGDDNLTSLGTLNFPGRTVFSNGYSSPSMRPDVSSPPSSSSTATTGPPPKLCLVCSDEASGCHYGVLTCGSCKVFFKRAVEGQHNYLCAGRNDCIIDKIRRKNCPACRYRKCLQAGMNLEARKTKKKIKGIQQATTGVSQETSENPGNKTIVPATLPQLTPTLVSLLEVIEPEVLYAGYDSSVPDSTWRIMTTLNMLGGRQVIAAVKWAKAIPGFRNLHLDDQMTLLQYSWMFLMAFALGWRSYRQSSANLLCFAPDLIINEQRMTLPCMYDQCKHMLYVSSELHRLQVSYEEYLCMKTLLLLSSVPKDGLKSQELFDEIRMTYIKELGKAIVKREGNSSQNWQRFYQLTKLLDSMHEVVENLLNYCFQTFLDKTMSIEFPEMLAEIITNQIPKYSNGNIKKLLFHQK
Method in brief: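 Translocation of GR-ED fusion to nuclear EA restores b-gal, read by luminescence after 1 h room-temperature detection. Engineered CHO-K1 biosensor cells, 1,000/well, exposed 2 h at 37 C to titrations up to 46 uM final.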

[5] = molecular target: Mitogen-activated protein kinase 10 (Mus musculus) (UniProt Q61831); assay: JNK3 AlphaScreen Assay (AID 530); details: JNK3 lysate, c-Jun phosphorylation; series mostly up to 57.1 µM;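 note: kinase came from lysate of stimulated human HepG2 cells; signal reports phosphorylation of biotinylated GST-cJun 1-79 at Ser73 with 10 µM ATP; % is set by controls: 0 for no effect and ±100 for the full control effect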
Method in brief: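 Compound titrations were preincubated 15 minutes at room temperature with substrate, antibody and pre-activated JNK3-containing HepG2 lysate. Reactions were started with 10 uM ATP and stopped with EDTA-containing bead buffer for AlphaScreen detection.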

[6] = molecular target: 3',5'-cyclic-AMP phosphodiesterase 4B (Homo sapiens) (UniProt Q07343); assay: qHTS Assay for Inhibitors of PDE-IV (AID 607; active = well fitted activation curve with a large enough effect in the main read-out, with a control signal flat, not every such curve was filed as active; note: % of control where 0% means no effect); details: HEK293 ACTOne CNG channel cells, membrane potential fluorescence; series mostly up to 22.9 µM
Chain of 3',5'-cyclic-AMP phosphodiesterase 4B (Homo sapiens) (Q07343 whole entry, looked up): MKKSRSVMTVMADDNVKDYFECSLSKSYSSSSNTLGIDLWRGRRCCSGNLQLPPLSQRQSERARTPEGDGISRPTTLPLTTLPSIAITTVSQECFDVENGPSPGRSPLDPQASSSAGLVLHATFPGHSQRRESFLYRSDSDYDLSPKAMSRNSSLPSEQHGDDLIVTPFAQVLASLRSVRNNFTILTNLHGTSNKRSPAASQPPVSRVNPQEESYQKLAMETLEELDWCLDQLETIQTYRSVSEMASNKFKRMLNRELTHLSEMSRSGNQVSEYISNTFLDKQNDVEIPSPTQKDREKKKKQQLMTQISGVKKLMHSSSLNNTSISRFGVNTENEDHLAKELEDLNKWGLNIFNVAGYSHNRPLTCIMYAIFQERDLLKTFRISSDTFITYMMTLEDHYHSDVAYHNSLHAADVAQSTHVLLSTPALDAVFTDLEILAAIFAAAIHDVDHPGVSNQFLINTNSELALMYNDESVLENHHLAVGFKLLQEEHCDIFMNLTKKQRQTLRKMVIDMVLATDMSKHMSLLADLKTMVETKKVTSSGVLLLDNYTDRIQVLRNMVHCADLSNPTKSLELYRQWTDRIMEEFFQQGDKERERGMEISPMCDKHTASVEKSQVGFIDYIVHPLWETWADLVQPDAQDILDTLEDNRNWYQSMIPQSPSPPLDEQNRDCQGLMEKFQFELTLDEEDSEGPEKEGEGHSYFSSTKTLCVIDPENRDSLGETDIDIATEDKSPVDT
Method in brief: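 Live HEK293 cells with a modified cyclic nucleotide-gated (CNG) channel report intracellular cAMP via membrane-potential dye fluorescence (ex 535/em 590 nm). Endogenous PDE-IV was targeted. Compounds were tested at up to 22.9 uM final; RO 20-1724 100 uM served as control.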

[7] = Primary qHTS for small molecule stabilizers of the endoplasmic reticulum resident proteome: Secreted ER Calcium Modulated Protein (SERCaMP) assay (AID 1508630; active = well fitted curve in the direction sought with a large enough effect; an effect the other way counts as inactive or inconclusive; note: % is set by controls: 0 for no effect and ±100 for the full control effect); details: SH-SY5Y GLuc-SERCaMP (Gaussia luciferase released on ER calcium loss) secretion, thapsigargin, luminescence; series mostly up to 38.4 µM
Method in brief: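 GLuc-SERCaMP-expressing SH-SY5Y cells, pretreated 16 h with compound, are challenged with thapsigargin to empty ER calcium stores; after 4 h, coelenterazine is added directly to the medium and luminescence is imaged.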

[8] = molecular target: Cytochrome P450 3A4 (Homo sapiens) (UniProt P08684); assay: qHTS Assay for Inhibitors and Substrates of Cytochrome P450 3A4 (AID 884; active = well fitted curve in the direction sought with a large enough effect; an effect the other way counts as inactive or inconclusive; note: nearly all actives have a fitted effect of over 50% in size; note: potency is the fitted concentration of half-maximal effect); details: recombinant CYP3A4, Luciferin-PPXE luminescence; series mostly up to 57.1 µM
Chain of Cytochrome P450 3A4 (Homo sapiens) (P08684 whole entry, looked up): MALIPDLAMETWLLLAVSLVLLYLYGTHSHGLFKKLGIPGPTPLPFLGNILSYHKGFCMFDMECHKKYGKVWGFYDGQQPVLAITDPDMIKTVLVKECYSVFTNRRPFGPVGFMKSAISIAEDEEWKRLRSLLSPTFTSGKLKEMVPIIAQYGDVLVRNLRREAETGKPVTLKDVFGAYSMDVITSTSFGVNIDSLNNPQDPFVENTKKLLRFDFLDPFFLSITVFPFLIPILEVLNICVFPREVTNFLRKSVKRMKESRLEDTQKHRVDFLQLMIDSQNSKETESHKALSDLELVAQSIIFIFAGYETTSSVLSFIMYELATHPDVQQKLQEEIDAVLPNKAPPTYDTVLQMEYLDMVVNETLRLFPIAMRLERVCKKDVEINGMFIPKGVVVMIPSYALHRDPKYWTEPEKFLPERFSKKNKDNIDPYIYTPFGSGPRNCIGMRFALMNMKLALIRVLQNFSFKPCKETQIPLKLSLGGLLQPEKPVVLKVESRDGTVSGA
Method in brief: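 20 nM human CYP3A4 with 25 uM Luciferin-PPXE (at KM) in 200 mM KPO4, preincubated 10 min with compound; NADPH regeneration started a 60 min RT reaction. Luciferin detected by luminescence, normalized to 57 uM ketoconazole as full inhibition.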

[9] = molecular target: Cytochrome P450 1A2 (Homo sapiens) (UniProt P05177); assay: p450-cyp1a2 (AID 410; calls by dose curve; note: potency is the fitted concentration of half-maximal effect); details: recombinant CYP1A2, luciferin-ME demethylation, luminescence; series mostly up to 57 µM
Chain of Cytochrome P450 1A2 (Homo sapiens) (P05177 whole entry, looked up): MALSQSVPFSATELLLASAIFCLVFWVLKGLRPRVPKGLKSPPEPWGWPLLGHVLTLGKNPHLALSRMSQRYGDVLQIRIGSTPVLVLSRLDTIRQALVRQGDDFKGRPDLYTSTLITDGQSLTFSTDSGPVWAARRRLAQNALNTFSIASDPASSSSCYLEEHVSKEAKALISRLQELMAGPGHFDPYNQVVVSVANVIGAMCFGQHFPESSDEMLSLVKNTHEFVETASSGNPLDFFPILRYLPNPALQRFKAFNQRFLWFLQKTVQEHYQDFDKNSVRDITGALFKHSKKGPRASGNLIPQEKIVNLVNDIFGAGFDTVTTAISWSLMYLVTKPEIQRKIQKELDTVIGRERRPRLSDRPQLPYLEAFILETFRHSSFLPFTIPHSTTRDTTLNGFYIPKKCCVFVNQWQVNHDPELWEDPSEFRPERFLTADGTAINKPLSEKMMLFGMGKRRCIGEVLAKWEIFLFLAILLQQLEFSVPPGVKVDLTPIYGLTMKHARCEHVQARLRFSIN
Method in brief: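 Luminescent readout of luciferin formed from Luciferin-ME by human CYP1A2; data normalized against complete inhibition by 57 uM furafylline. Enzyme 20nM, substrate 100uM at Km, 100mM KPO4 buffer, 60 min reaction at room temperature.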

[10] = NFAT Signaling Pathway (AID 444); details: Jurkat NFAT-bla M1, carbachol, beta-lactamase ratio, 5 h; at 7.69 µM (top of the series) unless noted
Method in brief: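 Read-out: CCF4 FRET ratio (460 nm/530 nm) after 1 h RT dye loading, used for %activity and AC50 from titration series. Cells: Jurkat NFAT-β-lactamase/M1 line, treated with compound plus 1 uM carbachol for 5 h, 37 °C.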

[11] = molecular target: Glucocorticoid receptor (Homo sapiens) (UniProt P04150); assay: GR-GFP Redistribution (AID 450;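 active = compounds whose dose series gives a full or clear partial fitted curve of increased nuclear translocation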; note: potency is the fitted concentration of half-maximal effect); details: U2OS GR-GFP nuclear translocation, laser cytometry, 2 h
[12] = molecular target: Cytochrome P450 2C9 (Homo sapiens) (UniProt P11712); assay: qHTS Assay for Inhibitors and Substrates of Cytochrome P450 2C9 (AID 883; active = well fitted curve in the direction sought with a large enough effect; an effect the other way counts as inactive or inconclusive; note: % is set by controls: 0 for no effect and ±100 for the full control effect; nearly all actives have a fitted effect of over 60% in size); details: recombinant CYP2C9, luciferin-H luminescence, 60 min; series mostly up to 57.1 µM
Chain of Cytochrome P450 2C9 (Homo sapiens) (P11712 whole entry, looked up): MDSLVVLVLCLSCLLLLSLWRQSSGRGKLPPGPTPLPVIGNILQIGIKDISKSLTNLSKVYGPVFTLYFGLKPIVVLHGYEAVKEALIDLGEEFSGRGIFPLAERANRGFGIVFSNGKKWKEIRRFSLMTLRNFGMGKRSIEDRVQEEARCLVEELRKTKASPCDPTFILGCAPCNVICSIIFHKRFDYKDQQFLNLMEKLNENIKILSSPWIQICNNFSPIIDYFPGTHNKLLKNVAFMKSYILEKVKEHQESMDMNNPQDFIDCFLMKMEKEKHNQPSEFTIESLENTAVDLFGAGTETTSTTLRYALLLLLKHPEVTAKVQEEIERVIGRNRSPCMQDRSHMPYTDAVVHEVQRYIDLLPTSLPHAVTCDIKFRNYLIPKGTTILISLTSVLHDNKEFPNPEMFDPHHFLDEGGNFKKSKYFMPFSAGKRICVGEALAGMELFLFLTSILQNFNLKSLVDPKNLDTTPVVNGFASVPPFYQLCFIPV
Method in brief: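 Turnover of Luciferin-H (100uM, KM) by 10nM human CYP2C9 was measured over 60 min at 37C with NADPH regeneration; inhibitors and some substrates reduce luminescence. Data normalized to sulphaphenazole 57uM.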

[13] = molecular target: Cytochrome P450 3A4 (Homo sapiens) (UniProt P08684); assay: qHTS Assay for Activators of Cytochrome P450 3A4 (AID 885; active = well fitted curve in the direction sought with a large enough effect; an effect the other way counts as inactive or inconclusive; note: nearly all actives have a fitted effect of over 65% in size); details: recombinant CYP3A4, Luciferin-PPXE luminescence, 60 min; series mostly up to 57.1 µM
Method in brief: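 Quantitative HTS format: compounds preincubated with 20nM human CYP3A4 and Luciferin-PPXE substrate at KM, reaction started by NADPH regeneration, stopped after 60 min, luciferase luminescence read 20 min later.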

[14] = Confirmation and Secondary Assay for Modulators of Hemoglobin Beta Chain Splicing at IVS2 654 locus (AID 910; active = well fitted curve in the direction sought with a large enough effect; an effect the other way counts as inactive or inconclusive;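 note: HeLa cells stably carrying EGFP split by mutant beta-globin IVS2-654 intron; % of control where 0% means no effect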); details: HeLa EGFP-654 splicing reporter, GFP fluorescence, 48 h; series mostly up to 38.3 µM
Method in brief: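 Readout: per-well total peak green fluorescence (488 nm ex, 500–520 nm em) from objects 5–250 µm, reflecting correct splicing of an EGFP-654 reporter. Compounds were applied for 2 days at 37 °C to overnight-plated HeLa EGFP-654 cells; controls were DMSO and 500 nM IVS2-654 PNA.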

[15] = Confirmation and Secondary Assay for Modulators of Hemoglobin Beta Chain Splicing at IVS2 705 locus (AID 930; active = well fitted curve in the direction sought with a large enough effect; an effect the other way counts as inactive or inconclusive;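 note: HeLa cells stably expressing the EGFP-705 splicing reporter; GFP fluorescence per well restored by corrected splicing of the IVS2-705 intron in EGFP; % of control where 0% means no effect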); details: HeLa EGFP-705 splicing reporter, GFP fluorescence, 48 h; series mostly up to 38.3 µM
Method in brief: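 Read-out: total peak GFP fluorescence per well (488 nm excitation, 500-520 nm emission) by laser-scanning cytometry. Cells: HeLa EGFP-705 splicing reporter, 2 days compound exposure in Optimem/2% FCS.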

[16] = qHTS Assay for Identification of Small Molecule Agonists for Hypoxia Response Element Signaling Pathway (AID 914; active = well fitted activation curve with a large enough effect in the signal ratio, with a control signal flat, not every such curve was filed as active; the % refers to the signal ratio; note: potency is the fitted concentration of half-maximal effect); details: ME-180 (cervical carcinoma) HRE-bla reporter, beta-lactamase ratio, CoCl2, 17 h; activation: hits give high values
Method in brief: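 HRE-bla ME-180 cells, overnight plating in Opti-MEM with 0.5% dialyzed FBS; cpd titration + EC50 CoCl2, 17 h, 37 degrees Celsius; CCF4 2.5 h RT; 460/530 nm ratio; AC50.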

[17] = molecular target: Ubiquitin carboxyl-terminal hydrolase 1 (Homo sapiens) (UniProt O94782); assay: Inhibitors of USP1/UAF1: Pilot qHTS (AID 504865; active = well fitted curve in the direction sought with a large enough effect; an effect the other way counts as inactive or inconclusive;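 note: rhodamine fluorescence freed from ubiquitin-rhodamine substrate followed over time; top concentration of the series differs between compounds; % is set by controls: 0 for no effect and ±100 for the full control effect; nearly all actives have a fitted effect of over 35% in size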); details: purified USP1/UAF1, Ub-rhodamine cleavage fluorescence; series mostly up to 54.9 µM
Chain of Ubiquitin carboxyl-terminal hydrolase 1 (Homo sapiens) (O94782 whole entry, looked up): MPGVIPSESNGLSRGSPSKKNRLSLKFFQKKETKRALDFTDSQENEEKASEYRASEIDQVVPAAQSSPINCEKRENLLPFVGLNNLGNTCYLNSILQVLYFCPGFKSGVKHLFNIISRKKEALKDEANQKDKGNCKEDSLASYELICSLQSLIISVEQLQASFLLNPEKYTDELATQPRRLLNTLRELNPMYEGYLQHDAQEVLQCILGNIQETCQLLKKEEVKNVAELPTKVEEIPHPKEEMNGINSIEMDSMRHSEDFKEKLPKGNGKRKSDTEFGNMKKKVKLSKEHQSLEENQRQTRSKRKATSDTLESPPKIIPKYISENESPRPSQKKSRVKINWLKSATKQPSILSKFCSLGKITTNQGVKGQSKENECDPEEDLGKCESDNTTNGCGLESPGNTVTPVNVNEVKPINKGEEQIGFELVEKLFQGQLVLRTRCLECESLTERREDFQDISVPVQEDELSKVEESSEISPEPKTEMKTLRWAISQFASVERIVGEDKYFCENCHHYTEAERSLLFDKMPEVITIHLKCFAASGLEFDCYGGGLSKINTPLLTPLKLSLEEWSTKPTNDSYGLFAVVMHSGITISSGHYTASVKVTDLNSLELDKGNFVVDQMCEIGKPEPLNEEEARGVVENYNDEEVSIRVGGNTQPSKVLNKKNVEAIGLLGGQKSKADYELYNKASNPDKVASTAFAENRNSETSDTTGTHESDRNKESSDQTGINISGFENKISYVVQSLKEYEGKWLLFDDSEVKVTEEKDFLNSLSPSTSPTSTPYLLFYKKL
Method in brief: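 USP1/UAF1 complex at 1 nM preincubated 15 min at room temperature with compound, then Ub-Rho substrate added at 150 nM final. Fluorescence (480/540 nm) read kinetically in 50 mM HEPES pH 7.8, 0.5 mM EDTA, 1 mM TCEP, 0.1 mg/ml BSA, 0.01% Tween-20.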

O=C(c1ccncc1)N1CCC2(CCCN(c3ncccn3)C2)CC1
inactive: Potency [1] > 11.4 µM | activity change, negative = inhibition [2] -5.83% | activity, negative = inhibition [3] 5.19% | Potency [4] > 46 µM | Potency [5] | Potency [6] | outcome [7]

O=C(c1cccc(F)c1)N1CCC2(CC1)CCN(c1ccccn1)CC2
inactive: Potency [1] > 11.4 µM | activity change, negative = inhibition [2] -6.05% | activity, negative = inhibition [3] -4.99% | Potency [4] > 46 µM | Potency [5] | Potency [6] | Potency [8] | outcome [7]

O=C(Nc1cccc(F)c1)N1CCCC2(CCN(C(=O)c3ccco3)CC2)C1
inactive: Potency [1] > 11.4 µM | activity change, negative = inhibition [2] -8.03% | activity, negative = inhibition [3] 0.264% | Potency [4] > 46 µM | Potency [5] | outcome [7]

O=S(=O)(c1ccccc1)N1CCC2(CCCN(c3ccncc3)C2)CC1
inactive: Potency [1] > 11.4 µM | activity change, negative = inhibition [2] 22.1% | activity, negative = inhibition [3] 9.67% | Potency [4] > 46 µM | Potency [5] | Potency [6] | outcome [7]

O=C(c1csnn1)N1CCC2(CCCN(c3ccccn3)C2)CC1
inactive: Potency [1] > 11.4 µM | activity change, negative = inhibition [2] -4.82% | activity, negative = inhibition [3] 9.35% | Potency [4] > 46 µM | Potency [5] | Potency [6] | outcome [7]

COc1ccc(C(=O)N2CCC3(CCCN(c4ccncc4)C3)CC2)cc1
inactive: Potency [1] > 11.4 µM | activity change, negative = inhibition [2] 7.18% | activity, negative = inhibition [3] 8.4% | Potency [4] > 46 µM | Potency [5] | Potency [6] | outcome [7]

O=C(c1ccncc1)N1CCC2(CCN(Cc3cc(C(F)(F)F)cc(C(F)(F)F)c3)CC2)CC1
inactive: Potency [1] > 11.4 µM | activity change, negative = inhibition [2] 2.71% | activity, negative = inhibition [3] -0.397% | Potency [4] > 46 µM | Potency [5] | Potency [6] | outcome [7]

COc1ccccc1CNc1cc(-c2cccc(NS(C)(=O)=O)c2)ncn1
active: Potency [9] 15.8 µM | Potency [8] 5.01 µM
inactive: Potency [1] > 11.4 µM | activity change, negative = inhibition [10] -3.65% | activity, negative = inhibition [3] -1.76% | Potency [11] > 46 µM | Potency [4] > 46 µM | Potency [5] | Potency [6] | activity change, negative = inhibition [12] 33% [at 2.29 µM] | Potency [13] | Potency [14] | outcome [15] | outcome [7]

O=C(Oc1ccccc1)N1CCC2(CCCN(c3ncccn3)C2)CC1
active: Potency [9] 10 µM
inactive: Potency [1] > 11.4 µM | activity change, negative = inhibition [10] -6.42% | activity, negative = inhibition [3] -23.6% | Potency [4] > 46 µM | Potency [6] | outcome [7]

O=c1c(-c2cccs2)nc2cnc(Oc3ccccc3)nc2n1-c1ccccc1
inactive: Potency [1] > 11.4 µM | activity change, negative = inhibition [2] 3.02% | Potency [11] > 9.22 µM | Potency [4] > 46 µM | Potency [5] | outcome [7]
active: Potency [16] 2.51 µM

COc1ccc(CNc2nc(-c3ccccc3CN(C)C)nc3ccccc23)c(OC)c1
inactive: Potency [1] > 11.4 µM | activity change, negative = inhibition [10] -28% | activity, negative = inhibition [3] -17.2% | Potency [11] > 46 µM | Potency [4] > 46 µM | Potency [5] | activity change, negative = inhibition [12] 25.6% [at 2.29 µM] | Potency [13] | Potency [14] | outcome [15] | Potency [17] | outcome [7]
active: Potency [9] 10 µM | Potency [8] 7.94 µM

— PubChem BioAssay (NCATS)
